Compound activity: PubChem BioAssay, National Center for Advancing Translational Sciences (NCATS)
A selection: hits, their analogues and other compounds. The true share with any hit is near 7.4%.
HEK293 tox = HEK 293 cell cytotoxicity | HEK 293 viability, ATP luminescence (CellTiter-Glo), 48-72 h | 94,000 compounds, 6.6% hits | AID 1345083 | Potency, µM (highest dose often 115 µM), for inactives: at the top dose activity change, negative = cytotoxicity, actives largely listed as inhibitors; further: nearly all actives have a fitted effect of over 60% in size
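Pintool-delivered compounds were incubated with HEK 293 cells (250 cells/well) at 37 degree Celsius for 48 or 72 hr. ATP-dependent luminescence (CellTiter-Glo) then reported remaining viable cells.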
NPR1 antag = antagonists of human natriuretic peptide receptor Npr1; P16066; HEK293 hNpr1 GloSensor cGMP, ANP-stimulated luminescence; Potency, µM (titrated, usually from 46.3 µM), for the others: at the highest dose activity change, negative = inhibition, usual class: inhibitors; 76,000 compounds, 1.6% hits; calls by dose curve; further: nearly all actives have a fitted effect of over 60% in size
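Compound pre-incubated 30 min at room temperature on GloSensor-loaded HEK293 cells stably carrying hNpr1 and the pGS-40F cGMP biosensor. Stimulation uses hNppA at 0.1 nM final; luminescence is taken at baseline and 20 min post-agonist.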
FLuc inh = Photinus pyralis luciferase inhibition. 76,000 compounds, 2.5% hits. Potency, µM (series often up to 115 µM), most hits filed as inhibitors. purified P. pyralis luciferase, luminescence, biochemical; further: nearly all actives have a fitted effect of over 65% in size
Target sequence (P08659 whole entry, looked up): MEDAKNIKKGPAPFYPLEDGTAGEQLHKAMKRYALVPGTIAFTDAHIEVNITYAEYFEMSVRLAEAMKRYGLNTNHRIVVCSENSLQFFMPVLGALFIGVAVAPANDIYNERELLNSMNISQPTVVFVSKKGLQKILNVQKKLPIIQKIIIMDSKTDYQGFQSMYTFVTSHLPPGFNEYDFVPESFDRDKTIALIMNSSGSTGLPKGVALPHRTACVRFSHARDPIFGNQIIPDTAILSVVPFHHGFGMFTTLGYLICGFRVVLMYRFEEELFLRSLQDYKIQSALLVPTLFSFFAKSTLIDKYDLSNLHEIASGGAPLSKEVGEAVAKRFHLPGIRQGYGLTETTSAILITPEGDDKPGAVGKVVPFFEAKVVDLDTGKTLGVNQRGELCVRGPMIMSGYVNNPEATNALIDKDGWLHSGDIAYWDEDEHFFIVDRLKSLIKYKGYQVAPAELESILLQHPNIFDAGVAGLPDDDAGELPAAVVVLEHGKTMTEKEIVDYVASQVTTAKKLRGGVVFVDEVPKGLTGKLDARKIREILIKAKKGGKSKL
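Luminescence read by CCD imager after adding enzyme (10nM final) to wells holding compound, titrated in qHTS. Substrates 10uM each D-luciferin and ATP; buffer 50mM Tris acetate pH 7.5, 10mM Mg acetate, Tween-20, BSA.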
NIH3T3 tox = kills NIH 3T3 cells; NIH 3T3 viability, CellTiter-Glo ATP luminescence, 48-72 h; Potency, µM (series often up to 96.7 µM), for the others: at the top dose activity change, negative = cytotoxicity, most hits filed as inhibitors; 94,000 compounds, 4.3% hits; further: nearly all actives have a fitted effect of over 55% in size
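Luminescent ATP readout (CellTiter-Glo, 10 min RT) after 48 or 72 hr compound exposure of NIH 3T3 cells seeded at 400 cells/well in 1536-well format; quantitative HTS.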
HEK293 viab = reduces viability of HEK-293 SNCA reporter cells. HEK-293-SNCA-luc viability, GF-AFC fluorescence, 24 h. Potency, µM (top dose mostly 57.1 µM), without a hit: at the top dose activity change, negative = cytotoxicity, hits mostly cytotoxic. 150,000 compounds, 0.12% hits. AID 1671193;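 further: 0% = DMSO-treated cells and -100% = medium-only wells without cells; nearly all actives have a fitted effect of over 30% in size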
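Cytotoxicity counterscreen: after 24 h compound treatment of genome-edited SNCA-luciferase HEK-293 cells, live-cell protease substrate GF-AFC read by fluorescence after 30 min; activity scaled between DMSO (0%) and medium-only (-100%), curves Hill-fitted.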
SNCA expr inhib = SNCA gene expression inhibition; 140,000 compounds, 0.17% hits; HEK-293 SNCA-luciferase knock-in, luminescence, 24 h; Potency, µM (doses to about 57.2 µM), without a hit: at the highest dose activity change, negative = inhibition, actives largely listed as inhibitors; AID 1671194;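 further: plate controls were DMSO cells for no effect and cell-free wells for full effect; nearly all actives have a fitted effect of over 45% in size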
* = called active by the depositor; [ ] = dose if it differs, or a comment. Unless noted, the call rests on the fitted dose curve; in most records, active means well fitted curve in the direction sought with a large enough effect; inconclusive means small, poorly fitted or top-dose-only effect, or another doubt; inactive means no such curve, though single readings can be large; an effect the other way counts as inactive or inconclusive. Unless noted, on the % scale 0 is the no-effect control and ±100 the full control effect; potency means the concentration at half of the fitted maximal effect.

How did CCOc1ccc(CC(=O)N2CCC(Cc3nc(C(C)C)no3)CC2)cc1OCC do in these assays?
HEK293 tox: inconclusive; NPR1 antag: 0%; FLuc inh: inactive; NIH3T3 tox: inconclusive; HEK293 viab: 9%; SNCA expr inhib: -9%

How did O=C(O)CCn1ncc2cc(OCC3CCN(c4ncccn4)CC3)ccc21 do in these assays?
HEK293 tox: -11%[172 µM]; NPR1 antag: 3%[70.6 µM]; FLuc inh: 63µM*; NIH3T3 tox: 50µM*; HEK293 viab: 3%[87.6 µM]; SNCA expr inhib: 2%[87.6 µM]

What do the screens show for `COc1cccc(CC(=O)N2CCC(c3n[nH]c(=O)n3-c3ccc(C)cc3)CC2)c1`?
HEK293 tox: 0%; NPR1 antag: 10%; FLuc inh: inactive; NIH3T3 tox: 10µM*; HEK293 viab: 0%; SNCA expr inhib: 5%

How did Cc1nc2c(c(-c3ccc(O)cc3)n1)CN(C(=O)c1ccc(F)cc1)CC2 do in these assays?
HEK293 tox: inconclusive; NPR1 antag: -3%; FLuc inh: inactive; NIH3T3 tox: -24%; HEK293 viab: -4%; SNCA expr inhib: 0%

What do the screens show for `COc1cccc(-c2cc(C(=O)O)cc(S(=O)(=O)N3CCSCC3)c2)c1`?
HEK293 tox: 3%; NPR1 antag: 11%; FLuc inh: inactive; NIH3T3 tox: inconclusive; HEK293 viab: -12%; SNCA expr inhib: -18%

Results for O=C(N[C@H]1CO[C@H]2[C@@H]1OC[C@@H]2n1nnnc1-c1ccc2c(c1)OCO2)c1ccccc1 ?
HEK293 tox: 79µM*; NPR1 antag: inconclusive; FLuc inh: inactive; NIH3T3 tox: inconclusive; HEK293 viab: -20%[87.6 µM]; SNCA expr inhib: 1%[87.6 µM]

How did COc1cccc(CN2Cc3nc(-c4c(C)noc4C)ccc3OCC2=O)c1 do in these assays?
HEK293 tox: inconclusive; NPR1 antag: -7%[70.6 µM]; FLuc inh: inactive; NIH3T3 tox: 40µM*; HEK293 viab: 5%[87.6 µM]; SNCA expr inhib: 2%[87.6 µM]

What do the screens show for `O=C(c1ccc2n[nH]nc2c1)N1CCC2(CC1)Nc1ccccc1NC2=O`?
HEK293 tox: -29%; NPR1 antag: 5%; FLuc inh: inactive; NIH3T3 tox: -13%; HEK293 viab: -5%; SNCA expr inhib: 2%

How did CC(=O)NCCNC(=O)c1ccc(-c2cncnc2)cc1 do in these assays?
HEK293 tox: -8%[172 µM]; NIH3T3 tox: -18%[138 µM]

What do the screens show for `C#CCNC(=O)C1CCCN1Cc1cccc(-c2ccc(C)c(Cl)c2)c1` (stereo not given)?
HEK293 tox: 40µM*; NIH3T3 tox: 40µM*

Results for Cc1ccc(Nc2ccnc(N3CCCC3C(=O)NCCCc3ccccc3)n2)cc1 (stereo not given) ?
HEK293 tox: 40µM*; NIH3T3 tox: inconclusive; HEK293 viab: -6%[12.5 µM]; SNCA expr inhib: inconclusive

Results for Clc1cc(Cl)cc(NC2CNC2)c1 ?
HEK293 tox: 63µM*; NIH3T3 tox: 56µM*; HEK293 viab: inconclusive; SNCA expr inhib: 9%[87.6 µM]

How did Cc1nc2n(c1C(=O)Nc1cc(-c3ccc(F)cc3)[nH]n1)CCC(Nc1ccc(F)cc1)C2 (stereo not given) do in these assays?
HEK293 tox: inconclusive; NPR1 antag: -18%; FLuc inh: inconclusive; NIH3T3 tox: 32µM*; HEK293 viab: -30%; SNCA expr inhib: inconclusive

Results for O=C(Nc1ccc(C2(C(=O)N3CCN(c4ccccn4)CC3)CCCCC2)cc1)C1CC1 ?
HEK293 tox: inconclusive; NPR1 antag: -12%; FLuc inh: inactive; NIH3T3 tox: inconclusive; HEK293 viab: 3%; SNCA expr inhib: 3%

How did NC(=O)c1noc2c1CN(c1cc(-c3ccccc3)nc3ccnn13)CC2 do in these assays?
HEK293 tox: 45µM*; NPR1 antag: -21%; FLuc inh: inactive; NIH3T3 tox: inconclusive; HEK293 viab: -16%; SNCA expr inhib: 8%

How did O=C(NC1CCCC1)N1c2ccccc2CC1c1nc(C2CC2)no1 (stereo not given) do in these assays?
HEK293 tox: inconclusive; NPR1 antag: inconclusive; FLuc inh: 20µM*; NIH3T3 tox: inconclusive; HEK293 viab: -2%; SNCA expr inhib: 101%

How did CNC(=O)CCn1ncc2cc(OC3CCc4cccc(-c5cccnc5)c43)ccc21 (stereo not given) do in these assays?
HEK293 tox: 100µM*; NPR1 antag: -16%[70.6 µM]; FLuc inh: inactive; NIH3T3 tox: inconclusive; HEK293 viab: -17%[87.6 µM]; SNCA expr inhib: inconclusive

How did COCCNC(=O)c1cc(-c2cccc(C(F)(F)F)c2)c2cccn2n1 do in these assays?
HEK293 tox: 32µM*; NIH3T3 tox: inconclusive; HEK293 viab: -1%; SNCA expr inhib: 5%

How did O=C(c1ccc(Cl)cc1)N1CCNc2cnc(Nc3cccc(C(F)(F)F)c3)nc2C1 do in these assays?
HEK293 tox: 32µM*; NPR1 antag: inconclusive; FLuc inh: inactive; NIH3T3 tox: 22µM*; HEK293 viab: 0%; SNCA expr inhib: 14%

How did Cn1ccc2c(C(=O)NCc3cccnc3)nc(-c3cccnc3)cc21 do in these assays?
HEK293 tox: -26%[172 µM]; NPR1 antag: -12%[70.6 µM]; FLuc inh: inactive; NIH3T3 tox: 25µM*; HEK293 viab: -6%[87.6 µM]; SNCA expr inhib: -4%[87.6 µM]

Results for O=C(Nc1cccc(Cl)c1)C1CCN(C(=O)c2ncn3c2COC(c2ccc(F)cc2)C3)CC1 (stereo not given) ?
HEK293 tox: inconclusive; NPR1 antag: inconclusive; FLuc inh: inconclusive; NIH3T3 tox: -10%; HEK293 viab: -23%; SNCA expr inhib: 9%

How did CN1C[C@@H](NC(=O)c2ccc(C#N)cc2)C[C@H]1c1nc(-c2cncnc2)no1 do in these assays?
HEK293 tox: inconclusive; NPR1 antag: 2%[70.6 µM]; FLuc inh: 45µM*; NIH3T3 tox: -13%[174 µM]; HEK293 viab: 5%[87.6 µM]; SNCA expr inhib: 12%[87.6 µM]

What do the screens show for `Cc1cccc(C)c1-c1nnc2ccc(C(=O)NCC3CC3)cn12`?
HEK293 tox: -18%[172 µM]; NIH3T3 tox: -20%[138 µM]; HEK293 viab: 1%[87.6 µM]; SNCA expr inhib: 81%[87.6 µM]

How did COc1ccc(CNC(=O)c2cc(=O)c3cc(C)ccc3o2)cc1 do in these assays?
HEK293 viab: -8%; SNCA expr inhib: -9%
